From the supplement of paper PMC3545927
This is one part of the list. The hit rate among all sequences tested is not known here.

Target: furin, P09958
Assay: furin cleavage Z-score vs untreated control; higher = more cleavage, active = 3.5 or more, inactive = 1 or less, 8 variable residues between constant flanks
Outline: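 The cleavage Z-score is the log read count relative to furin-free reactions, lowess-adjusted and scaled by median absolute deviation. Counts came from sequencing DNA released from bead-bound 8-mer peptide–cDNA fusions after digestion with purified furin for 7.5, 15 or 30 min.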
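Note: purified furin at 1:10 enzyme:substrate in 50 mM HEPES pH 7.5.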

furin, P09958, sequence (P09958 whole entry): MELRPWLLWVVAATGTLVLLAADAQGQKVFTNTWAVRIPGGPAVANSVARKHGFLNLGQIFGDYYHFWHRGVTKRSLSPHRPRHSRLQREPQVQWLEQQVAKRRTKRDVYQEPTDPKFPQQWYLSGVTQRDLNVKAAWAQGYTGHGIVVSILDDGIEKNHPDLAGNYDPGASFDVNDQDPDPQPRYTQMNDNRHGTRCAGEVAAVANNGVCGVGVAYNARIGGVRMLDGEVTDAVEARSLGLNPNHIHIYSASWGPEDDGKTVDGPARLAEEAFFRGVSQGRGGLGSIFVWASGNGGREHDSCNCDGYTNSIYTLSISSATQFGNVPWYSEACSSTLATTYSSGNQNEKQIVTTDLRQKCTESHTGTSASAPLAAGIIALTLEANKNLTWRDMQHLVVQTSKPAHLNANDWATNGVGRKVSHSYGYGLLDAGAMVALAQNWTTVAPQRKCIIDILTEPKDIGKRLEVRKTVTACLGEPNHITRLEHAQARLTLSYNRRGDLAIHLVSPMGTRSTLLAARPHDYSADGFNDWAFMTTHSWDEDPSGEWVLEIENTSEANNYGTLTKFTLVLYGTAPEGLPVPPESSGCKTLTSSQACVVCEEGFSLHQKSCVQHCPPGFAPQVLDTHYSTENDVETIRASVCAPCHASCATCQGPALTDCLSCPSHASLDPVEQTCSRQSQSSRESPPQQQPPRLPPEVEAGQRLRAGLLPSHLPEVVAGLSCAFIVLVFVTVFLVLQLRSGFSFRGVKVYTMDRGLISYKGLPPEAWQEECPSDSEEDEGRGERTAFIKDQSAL

Sequence	furin cleavage Z-score (7.5 min)	furin cleavage Z-score (15 min)	furin cleavage Z-score (30 min)
CARGQRSVKAAGNASASA [FS-3250]	0.885 (inactive)	-0.415 (inactive)	1.5
CARGKRFSQSAGNASASA [FS-2934]	0.749 (inactive)	2.29	2
CARGIRPVGRAGNASASA [FS-2932]	-0.929 (inactive)	-0.4 (inactive)	0.111 (inactive)
CARGKRSAGPAGNASASA [FS-1951]	11.6 (active)	13.8 (active)	9.13 (active)
CARGSRFSKSAGNASASA [FS-83]	-0.0204 (inactive)	-0.301 (inactive)	0.871 (inactive)
CARGKRLDGPAGNASASA [FS-3188]	0.0707 (inactive)	0.484 (inactive)	-0.699 (inactive)
CARGKRSPKSAGNASASA [FS-2672]	11.3 (active)	11 (active)	9.78 (active)
CARGKRSCHAAGNASASA [FS-2333]	5.25 (active)	5.05 (active)	5.61 (active)
CAETPCSAHLAGNASASA [HC2472]	-0.0785 (inactive)	-0.846 (inactive)	-1.94 (inactive)
CAVCSCLWMMAGNASASA [HC526]	-0.293 (inactive)	-0.986 (inactive)	-0.164 (inactive)
CARHRRRGSPAGNASASA [FS-2146]	0.761 (inactive)	1.81	1.39
CARHRRLLSIAGNASASA [FS-3256]	-0.899 (inactive)	-0.261 (inactive)	-0.784 (inactive)
CARHRRALDTAGNASASA [FS-2943]	5.7 (active)	5.62 (active)	5.06 (active)
CARHRRSLRLAGNASASA [FS-1717]	6.94 (active)	6.95 (active)	9.37 (active)
CARKKRNGLTAGNASASA [FS-2155]	5.12 (active)	6.11 (active)	6.82 (active)
CARKKKLVSTAGNASASA [FS-2560]	-1.01 (inactive)	-1.81 (inactive)	-1.46 (inactive)
CARHRRMLTPAGNASASA [FS-2946]	5.72 (active)	9.34 (active)	8.35 (active)
CARKKKTEGTAGNASASA [FS-2423]	-1.18 (inactive)	0.416 (inactive)	0.176 (inactive)
CARHRRYKALAGNASASA [FS-2556]	-0.784 (inactive)	-0.33 (inactive)	3.08
CARHRRGQETAGNASASA [FS-2145]	0.466 (inactive)	0.563 (inactive)	2.26
CARHRRVNGTAGNASASA [FS-2492]	0.115 (inactive)	-0.477 (inactive)	-0.55 (inactive)
CAMCECSQHLAGNASASA [HC1700]	0.0737 (inactive)	0.814 (inactive)	-2.77 (inactive)
CACYSIEPLDAGNASASA [HC1596]	-0.277 (inactive)	-1.75 (inactive)	-0.48 (inactive)

Sequence	furin cleavage Z-score (7.5 min)	furin cleavage Z-score (15 min)	furin cleavage Z-score (30 min)
CAATGNLPGCAGNASASA [HC243]	-1.92 (inactive)	-0.777 (inactive)	-0.233 (inactive)
CARNQRIVQLAGNASASA [FS-2435]	-2.13 (inactive)	0.536 (inactive)	0.203 (inactive)
CARKKRALDAAGNASASA [FS-2691]	9.58 (active)	11.5 (active)	8.67 (active)
CARKKRALDTAGNASASA [FS-2561]	9.66 (active)	11.1 (active)	10.8 (active)
CAQRAYALDTAGNASASA [HC563]	-1.1 (inactive)	-1.23 (inactive)	-0.561 (inactive)
CALPGIPFVSAGNASASA [HC1162]	-1.14 (inactive)	0.0847 (inactive)	-1.27 (inactive)
CAQASRTRRNAGNASASA [FS-621]	11.3 (active)	14.2 (active)	10.1 (active)
CAKKQRSRRNAGNASASA [FS-1219]	9.72 (active)	9.45 (active)	8.79 (active)
CATYQRHYRNAGNASASA [FS-512]	1.23	0.916 (inactive)	2.99
CATNPKPQKKAGNASASA [HC162]	-1.19 (inactive)	-0.825 (inactive)	-2.33 (inactive)
CASAPCSAHLAGNASASA [HC2483]	-0.101 (inactive)	0.964 (inactive)	0.332 (inactive)
CATVATRDGKAGNASASA [HC283]	-0.692 (inactive)	-1.6 (inactive)	-0.623 (inactive)
CARQPRKQGGAGNASASA [FS-2445]	-0.459 (inactive)	0.227 (inactive)	0.306 (inactive)
CARFSRTVQDAGNASASA [FS-2668]	2.27	2.81	4.69 (active)
CARDERSWFRAGNASASA [FS-2901]	0.291 (inactive)	-0.493 (inactive)	0.641 (inactive)
CARFFRSACSAGNASASA [FS-1820]	0.97 (inactive)	0.0813 (inactive)	-0.895 (inactive)
CARFIRSVMSAGNASASA [FS-3246]	5.54 (active)	5.87 (active)	8.7 (active)
CARFLRSVMSAGNASASA [FS-1821]	1.23	4.09 (active)	5.69 (active)
CARMLRSVFSAGNASASA [FS-1831]	-0.826 (inactive)	-0.551 (inactive)	1.65
CARFVRSVMSAGNASASA [FS-3248]	4.15 (active)	5.68 (active)	5.23 (active)
CARFLRSKTLAGNASASA [FS-2415]	0.914 (inactive)	1.56	0.306 (inactive)
CARSKRTEQDAGNASASA [FS-2088]	-0.228 (inactive)	1.41	1.56
CANFKRSVASAGNASASA [FS-1847]	0.0489 (inactive)	1.11	0.734 (inactive)
